This is an account of results in PubChem BioAssay (NCI).

Holding throughout (test): NCI-60 one-dose screen, 48 h (100 = growth as untreated, 0 = no growth, -100 = all killed)
Holding throughout (conditions): 10 µM unless noted

In test [1] the test system is T-47D breast.
The test system of test [2] is BT-549 breast.
Test [3] has as its system MDA-MB-435 melanoma.
Test [4] has as its system SW-620 colon.
Test [5] deals with MCF7 breast.
The subject of test [6] is HCT-116 colon.
Test [7] has as its system HCC-2998 colon.
The subject of test [8] is KM12 colon.

This is part of a sample that, as a whole, favours compounds with a hit. Of some 83,000 tested, about 20% had one in any assay.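 For each line, cells grew in 96-well plates with the test compound present at a single concentration for 48 hours.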 Values without a mark were called inactive. The source made the active and inactive calls. The calls were made as follows: active = growth percent below 10; inactive = the rest.

As to `NC(=O)C1(Nc2ccc(Br)cc2)CCCC1`, the growth is 98.9% in test [1]; 104% in test [2]; 105% in test [3]; 106% in test [4]; 92.2% in test [5]; 105% in test [6]. The results for the growth in test [7] and in test [8] were 116% and 109%, respectively.

Take `COc1ccc2sc3c(NCCO)nc4ccccc4c3c(=O)c2c1`: the growth in test [1] was 88.5%; in test [2] it was 100%; in test [3], 106%; in test [4], 101%; in test [5], 47%; in test [6], 92.7%. Also, the growth in test [7] is 115%; in test [8], 89%.

As to `Oc1ccc(Cl)cc1Cc1cc(Cl)cc(Cl)c1O`, the growth is 40.7% in test [1]; -11.4% (active) in test [2]; 15.4% in test [3]; 28% in test [4]; 60.1% in test [5]; 37.1% in test [6]. Moreover, the growth was 70.6% in test [7] and 37.6% in test [8].

For `COc1ccc2c(c1)c(-c1ccc(-c3cn(C)c4ccc(OC)cc34)o1)cn2C`, the growth is -14% (active) in test [1]; 1.95% (active) in test [2]; 89.5% in test [3]; 38% in test [4]; 65.4% in test [5]; 68.6% in test [6]. The figures for the growth in test [7] and in test [8] were 30.1% and 22.7%, respectively.

Regarding `COc1cc(Nc2nc(NCCN)nc3cc[nH]c(=O)c23)cc(OC)c1`, the growth is 122% in test [1]; 66.7% in test [2]; 69.6% in test [3]; 64.2% in test [4]; 77.2% in test [5]; 46.6% in test [6]. Moreover, the growth in test [7] was 79.3%; in test [8] it was 76%.

`NCCOc1ncccc1/C=C1\C2C=CC=CC2C2C=CC(F)=CC12` (centres undefined): the growth in test [1] is 33.1%; in test [2], 84.7%; in test [3] it was 63.4%; in test [4] it was 13.3%; in test [5], 11.8%; in test [6], 22.2%. Further, the growth in test [7] is 4.37% (active); in test [8], 29%.

Turning to `C/C=C(\C)C(=O)N[C@H]1[C@@H](OC(C)=O)C[C@]2(C)C3CC[C@@]4(C)C(CC[C@@H]4C(C)N(C)C)C3CCC2[C@H]1O` (some centres undefined), the growth in test [1] is 60.6%; in test [2], 63.4%; in test [3] it was 1.82% (active); in test [4], 63.9%; in test [5], 61.9%; in test [6] it was 30.7%. Further, the results for the growth in test [7] and in test [8] were 69.2% and 45.6%, respectively.

On to `COc1cc(C2CC(c3ccc(N(C)C)cc3)=NN2C(C)=O)cc(OC)c1OC` (centres undefined), for which the growth was 31.7% in test [1]; 45.1% in test [2]; -65.6% (active) in test [3]; 10.7% in test [4]; 11.5% in test [5]; 20.6% in test [6]. Besides, the values for the growth in test [7] and in test [8] were 24.9% and 10.8%, respectively.

Turning to `Cc1nc2cnc(N)c(C#Cc3cncc(C(=O)Nc4ccc(CN5CCN(C)CC5)c(C(F)(F)F)c4)c3)c2nc1C`, the growth was 45.2% in test [1]; 35.6% in test [2]; 0.973% (active) in test [3]; -20.9% (active) in test [4]; 1.7% (active) in test [5]; 0.345% (active) in test [6]. The growth was 11.5% in test [7] and -17.4% (active) in test [8].

Take `O=C(CCOCCNC(=O)COc1ccc2c(c1)OCC(c1ccc(F)cc1)C2=O)NCCCC(O)(P(=O)(O)O)P(=O)(O)O` (centres undefined): the growth in test [1] was 101%; in test [2], 105%; in test [3], 102%; in test [4], 101%; in test [5] it was 89%; in test [6], 101%. Besides, the results for the growth in test [7] and in test [8] were 98% and 100%, respectively.

For `CCN(CC)Cc1cc(Nc2c3ccc(Cl)cc3nc3ccc(OC)cc23)ccc1O`, the growth in test [1] is 67.5%; in test [2] it was 81.4%; in test [3], 60.2%; in test [4], 31.7%; in test [5] it was 17.4%; in test [6] it was 12.8%. The growth is 43.6% in test [7] and 40.6% in test [8].

Consider `COc1ccc(C(=O)C[C@]2(O)C(=O)Nc3c(Cl)ccc(Cl)c32)cc1`, for which the growth was 29.9% in test [1]; 49.8% in test [2]; -40.9% (active) in test [3]; 21.4% in test [4]; 19.7% in test [5]; 17% in test [6]. Moreover, the figures for the growth in test [7] and in test [8] were 23.1% and 47.6%, respectively.

Regarding `COC(=O)CCC/C=C\C[C@H]1C=CC(=O)/C1=C/C[C@@H](O)CCc1cccc(C(F)(F)F)c1`, the growth in test [1] is 9.77% (active); in test [2], -11.4% (active); in test [3], -82.2% (active); in test [4], -40% (active); in test [5], 6.5% (active); in test [6] it was -89% (active). Besides, the growth in test [7] was -89.6% (active); in test [8], -51.9% (active).

With `COc1ccc2[nH]c(-c3ccccc3)c(/C=C(\C#N)S(=O)(=O)c3ccccc3)c2c1`, the growth is 38.1% in test [1]; 64.5% in test [2]; 2.24% (active) in test [3]; 35.6% in test [4]; 26.2% in test [5]; 31.4% in test [6]. The growth in test [7] was 68.4%; in test [8] it was 33.4%.

In the case of `O=C(O)c1cn(C2CC2)c2cc(N3CCN(C(=O)Nc4nc(-c5ccc(Cl)cc5)cs4)CC3)c(F)cc2c1=O`, the growth was 5.75% (active) in test [1]; 0.292% (active) in test [2]; 9.36% (active) in test [3]; 20.2% in test [4]; 2.95% (active) in test [5]; 14.8% in test [6]. The growth in test [7] is 30.6%; in test [8], 8.97% (active).

For `COc1cc(CCCO)c(OC)c(OC)c1OC`, the growth was 99.4% in test [1]; 107% in test [2]; 102% in test [3]; 105% in test [4]; 104% in test [5]; 106% in test [6]. Moreover, the growth is 103% in test [7] and 105% in test [8].

Regarding `CN1CCN(c2ccc(-c3ccc4ncc(C#N)c(Nc5ccc(F)c(Cl)c5)c4c3)cc2)CC1`, the growth was 60.7% in test [1]; 63.3% in test [2]; 21.6% in test [3]; 21.5% in test [4]; 51.4% in test [5]; 18.2% in test [6]. The values for the growth in test [7] and in test [8] were 48.6% and 57.2%, respectively.

With `Cc1nc2ccccc2c(/C=C/c2ccccc2)c1C(=O)/C=C/c1ccc(C(F)(F)F)cc1`, the growth in test [1] was -14.6% (active); in test [2] it was -25.6% (active); in test [3], -82.6% (active); in test [4], -32.9% (active); in test [5], -9.44% (active); in test [6], -64.5% (active). For the same compound, the growth in test [8] was -58.9% (active).

`COc1c(B(O)O)cc(F)cc1-c1nc2ccc3[nH]ncc3c2c2c1CCCC2`: the growth in test [1] is 14%; in test [2], -35.5% (active); in test [3], 16.4%; in test [4], 5.71% (active); in test [5] it was 4.26% (active); in test [6], 3.48% (active). Also, the growth in test [7] was 5.31% (active); in test [8], -3.54% (active).

Take `COc1cc(OCc2cccc(-c3ccc(C(O)c4nccs4)cc3)c2C)cc(OC)c1CNCCNC(C)=O` (centres undefined): the growth in test [1] is 90.8%; in test [2], 102%; in test [3] it was 98.5%; in test [4], 97.8%; in test [5] it was 89.9%; in test [6] it was 94%. Also, in test [8], the growth was 101%.

On to `CNC(=O)c1[nH]cc(-c2ccccc2)c1-c1cc(OC)c2c(c1OC)OCO2`, for which the growth in test [1] is 88.7%; in test [2] it was 95.6%; in test [3], 102%; in test [4], 99.9%; in test [5], 99.9%; in test [6], 99.5%. Also, the growth in test [8] is 96.9%.

Turning to `O=C1CCC/C=C\C[C@H]2C=CC(=O)/C2=C/C[C@H](CCc2cccc(C(F)(F)F)c2)O1`, the growth in test [1] was -28% (active); in test [2], -29.3% (active); in test [3] it was -42.1% (active); in test [4], -32% (active); in test [5] it was -6.2% (active); in test [6] it was -82% (active). Besides, the growth in test [8] is -63.5% (active).

For `CCN(CC)S(=O)(=O)c1ccc(NC(=O)CSc2nnc(C)n2-c2ccccc2)cc1`, the growth is 106% in test [1]; 117% in test [2]; 99.2% in test [3]; 105% in test [4]; 113% in test [5]; 102% in test [6]. The growth in test [8] is 104%.

On to `Oc1ccc(C#CCOc2ccccc2)cc1CNCCN(Cc1ccccn1)Cc1ccccn1`, for which the growth in test [1] is 14.4%; in test [2], 37.7%; in test [3] it was 32.6%; in test [4], 15.6%; in test [5], 4.05% (active); in test [6], 9.79% (active). Also, the growth in test [8] is 18.9%.

As for `N#C/C(=C\c1ccc(F)cc1)n1nc2cccc(F)c2n1`, the growth is 33% in test [1]; 60.8% in test [2]; -55.4% (active) in test [3]; 18.9% in test [4]; 14.1% in test [5]; 20.8% in test [6]. In test [8], the growth is 16.4%.

`COc1ccc(-c2nn(C(=O)c3cc(OC)c(OC)c(OC)c3)c3cc(N)ccc23)cc1`: the growth was 59.9% in test [1]; 21.5% in test [2]; 5.29% (active) in test [3]; 31.6% in test [4]; 6.74% (active) in test [5]; 5.15% (active) in test [6]. Besides, the growth in test [8] was 12.4%.

`c1ccc2c(-c3nc(-c4c[nH]c5ccncc45)cs3)c[nH]c2c1`: the growth is 58.8% in test [1]; 77.3% in test [2]; -79.8% (active) in test [3]; -63% (active) in test [4]; 20.5% in test [5]; -15.3% (active) in test [6]. In addition, the growth in test [8] was 34%.

As for `FC(F)(F)c1cc(Nc2ccc3c(OCCCN4CCOCC4)cccc3n2)ccc1Cl`, the growth in test [1] is 48.1%; in test [2], 62.1%; in test [3] it was 62.7%; in test [4] it was 1.47% (active); in test [5] it was 17.9%; in test [6], 10.8%. The growth in test [8] was -0.295% (active).

Turning to `C[C@H](C(=O)Nc1ccc(S(N)(=O)=O)cc1)S(=O)(=O)c1ccccc1`, the growth in test [1] is 93.2%; in test [2], 96.8%; in test [3] it was 102%; in test [4] it was 110%; in test [5], 96.1%; in test [6] it was 92.1%. Besides, in test [8], the growth is 104%.

As for `Oc1ccc(-c2nc3ccc4[nH]ncc4c3c3c2CCCC3)c2cccnc12`, the growth in test [1] is 15.1%; in test [2] it was -12.9% (active); in test [3], -7.42% (active); in test [4], 7.64% (active); in test [5], 2.05% (active); in test [6] it was 2.74% (active). In addition, the growth in test [8] was 2.51% (active).

Consider `Nc1nc(-c2cccc3ccccc23)cc2ccccc12`, for which the growth in test [1] was 43.7%; in test [2], 39.2%; in test [3], -64.8% (active); in test [4], 19.4%; in test [5], 7.69% (active); in test [6], 10.8%. Besides, the growth in test [8] was 5.93% (active).

Consider `COc1ccc(NC(=O)n2nc(/C=C\c3ccc(O)c(OC)c3)cc2/C=C\c2ccc(O)c(OC)c2)cc1`, for which the growth in test [1] is 34.8%; in test [2], 31.4%; in test [3], -36.3% (active); in test [4] it was 27.1%; in test [5], 15.6%; in test [6], 9.13% (active). The growth in test [8] is 17.9%.

On to `Cc1ccc(-c2nn(C)c(=O)c3noc(-c4ccc(C)cc4)c23)cc1`, for which the growth was 24.2% in test [1]; 30.8% in test [2]; -5.41% (active) in test [3]; 21.1% in test [4]; 30% in test [5]; 37.5% in test [6]. Besides, the growth in test [8] was 35.9%.
